# Results filed as inconclusive are left out. Unmarked numbers belong to inactive results. Active and inactive are the calls of the source. The call rests on the fitted dose curve.
# Assay: cAMP Responsive Elements (CRE) small molecule agonists, cell-based qHTS assay (AID 1963590)
# Settings: CRE-bla HEK293T, beta-lactamase FRET ratio, 3 h; series mostly up to 92.4 µM; activation: at the top concentration
# From the text: U.S. Tox21 Program National Center for Advancing Translational Sciences [NCATS] Division of Preclinical Innovation [DPI] U.S. Environmental Protection Agency [EPA] National Institutes of Environmental Health Sciences [NIEHS] National Toxicology Program [NTP] U.S. Food and Drug Administration [FDA] Tox21 Assay Overview: CREB (cyclic-AMP Responsive Element Binding Protein) is a cellular transcription factor. It binds to certain DNA sequences called cAMP Responsive Elements (CRE) and regulates the transcription of the genes. […] This cell line can be used to find agonists/antagonists of the cyclic AMP signaling pathway. The activation of the report gene under culture conditions can be detected by fluorescence intensity. This cell line has been used to screen the Tox21 10K compound library to identify agonists that induce oxidative stress.
# Tox21 Assay Protocol Summary: CRE-bla Hek 293T cells were suspended in assay medium (DMEM containing 10% dialyzed FBS, 0.1 mM NEAA, 1 mM sodium pyruvate and 25 mM HEPES) and dispensed at 2,000 cells/5 uL /well into 1536-well black wall/clear bottom plates using a Multidrop Combi (ThermoFisher Scientific, Waltham, MA) dispenser. After the assay plates were incubated at 37 C/5% CO2 for 18 hrs, 23 nL of compounds dissolved in DMSO, positive controls or DMSO only was transferred to the assay plate by a pintool workstation (Kalypsys, San Diego, CA). After the plates were incubated at 37 C/5% CO2 for 3 hrs, 1 uL of LiveBLAzer B/G FRET substrate (Invitrogen, Carlsbad, CA) was added to each well using Bioraptr Flying Reagent Dispenser (FRD, Aurora Discovery, San Diego, CA). The plates were incubated at room temperature for 2 h.
# On the % scale 0 is the no-effect control and ±100 the full control effect.
SMILES,activation,Potency
COC(=O)c1ccc([N+](=O)[O-])cc1,0.259%,–
O=C(O)C(=O)Nc1cccc(-c2nn[nH]n2)c1,1.04% [at 42.5 µM],–
CC1CC(=O)CC(C)(C)C1 (stereo not given),-0.0409%,–
N[C@@H](CCC(=O)Nc1ccc([N+](=O)[O-])cc1)C(=O)O,-2.24%,–
CC(C)OC=O,0.0208%,–
Nc1cc(C(Cl)=C(Cl)Cl)c(S(N)(=O)=O)cc1S(N)(=O)=O,0.0129% [at 42.5 µM],–
CCCCCCCCSCC,-0.549%,–
CCCN1C=CN(C)C1,–,inactive
COC(=O)/C=C(/C)N,-0.121% [at 42.5 µM],–
O=[N+]([O-])c1ccc2nc[nH]c2c1,-4.02%,–
Cc1cc(C)c(C(=O)O)c(C)c1,-1.28%,–
O=C(O)CCS,0.89%,–
CCCCN(CCCC)CCCCCCN(CCCC)CCCC,0.27%,–
CC(=N\O)/C(C)=N/O,-2.41%,–
CC(C)OCCO,0.0145%,–
CCC(=O)OC(C)(C)C1CC=C(C)CC1 (stereo not given),-0.346%,–
CCN(CC)S(=O)(=O)c1ccc(C(=O)O)cc1,-1.73% [at 42.5 µM],–
CC(C)(c1ccc(O)cc1)c1ccc(O)cc1,–,inactive
CCN(CCO)c1cccc(C)c1,0.474%,–
CCN1CCCC(OC(=O)C(c2ccccc2)c2ccccc2)C1 (stereo not given),-0.774% [at 42.5 µM],–

SMILES,activation,Potency
C=CCOCC(O)CO (stereo not given),-0.705%,–
CC(C)CCOC(=O)c1ccccc1,0.145%,–
CCCCCC(CC)OC(=O)CCCOc1ccc(Cl)cc1Cl (stereo not given),-3.95%,–
Cc1cc(C)c(C)c(O)c1,-0.277%,–
c1cnccn1,0.361%,–
CC(C)=CCCC(C)CCOC(=O)C(C)C (stereo not given),-0.0384%,–
O=C(O)c1cc(N=Nc2ccc(S(=O)(=O)Nc3ccccn3)cc2)ccc1O,–,inactive
NC[C@H]1O[C@H](O[C@H]2[C@H](O)[C@@H](O[C@H]3O[C@H](CO)[C@@H](O)[C@H](N)[C@H]3O)[C@H](N)C[C@@H]2N)[C@H](N)[C@@H](O)[C@@H]1O,0.862% [at 19 µM],–
Cn1cc(S(C)=O)c(=O)c2ccc(F)cc21 (stereo not given),1.06% [at 42.5 µM],–
NCC1CCCC(CN)C1 (stereo not given),0.439%,–
C=CC(C)(O)CC/C=C(\C)CCC=C(C)C (stereo not given),2.51%,–
Nc1c(Br)cc([N+](=O)[O-])cc1Br,-1.21%,–
CCOc1ccccc1OCC,0.165%,–
C=COCCCC,0.0773%,–
CSc1cnccn1,0.36%,–
C=CCOCC(CC)(CO)COCC=C,0.281%,–
COc1nc(C)nc(NC(=O)NS(=O)(=O)c2ccccc2OCCCl)n1,-1.89%,–
C=CC(=O)NCOCC(C)C,0.483%,–
Cc1oc(C)c(C(=O)Nc2ccccc2)c1C,0.724%,–
COC(=O)c1ccc(C(=O)OC)cc1,–,inactive
